NIH3T3 tox: kills NIH 3T3 cells | NIH 3T3 viability, CellTiter-Glo ATP luminescence, 48-72 h | Potency, µM (highest dose often 96.7 µM), for inactives: top-dose activity change, negative = cytotoxicity, hits mostly inhibitors | actives 4.3% (n = 94,000); further: on the % scale 0 is the no-effect control and ±100 the full control effect; nearly all actives have a fitted effect of over 55% in size
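Cytotoxicity was measured by CellTiter-Glo ATP luminescence after 48 or 72 h compound exposure at 37 °C. Mouse NIH 3T3 fibroblasts were seeded at 400 cells/well and dosed by 23 nL pin transfer.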
HEK293 tox: kills HEK 293 cells; HEK 293 viability, ATP luminescence (CellTiter-Glo), 48-72 h; actives 6.6% (n = 94,000); Potency, µM (doses to about 115 µM), for inactives: top-dose activity change, negative = cytotoxicity, usual class: inhibitors; further: on the % scale 0 is the no-effect control and ±100 the full control effect; nearly all actives have a fitted effect of over 60% in size
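CellTiter-Glo luminescence (cellular ATP) was read after 48 or 72 hr of compound exposure at 37 degree Celsius. Cells were HEK 293 plated at 250 cells/well.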
FLuc inh-1: inhibitors of firefly (Photinus pyralis) luciferase | actives 2.5% (n = 76,000) | Potency, µM (series often up to 115 µM), actives largely listed as inhibitors | P08659 | purified P. pyralis luciferase, luminescence, biochemical; further: on the % scale 0 is the no-effect control and ±100 the full control effect; nearly all actives have a fitted effect of over 65% in size
Target sequence (P08659 whole entry, looked up): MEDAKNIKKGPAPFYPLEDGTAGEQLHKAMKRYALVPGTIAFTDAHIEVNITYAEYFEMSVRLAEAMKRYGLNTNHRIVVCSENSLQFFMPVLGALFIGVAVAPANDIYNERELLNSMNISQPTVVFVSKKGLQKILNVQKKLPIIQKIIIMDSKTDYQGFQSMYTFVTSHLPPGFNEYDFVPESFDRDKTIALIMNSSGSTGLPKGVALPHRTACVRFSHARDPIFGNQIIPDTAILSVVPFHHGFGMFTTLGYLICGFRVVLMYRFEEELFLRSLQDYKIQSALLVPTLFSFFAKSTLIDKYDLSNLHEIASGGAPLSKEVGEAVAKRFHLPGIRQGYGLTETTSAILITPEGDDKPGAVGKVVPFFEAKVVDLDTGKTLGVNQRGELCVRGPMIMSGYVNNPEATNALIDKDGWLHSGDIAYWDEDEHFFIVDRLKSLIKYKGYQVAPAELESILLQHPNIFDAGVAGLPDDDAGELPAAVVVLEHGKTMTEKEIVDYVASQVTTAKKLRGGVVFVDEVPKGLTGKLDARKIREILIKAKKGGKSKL
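Luminescence read by CCD imager after adding enzyme (10nM final) to wells holding compound, titrated in qHTS. Substrates 10uM each D-luciferin and ATP; buffer 50mM Tris acetate pH 7.5, 10mM Mg acetate, Tween-20, BSA.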
NPR1 antag: human Npr1 receptor antagonism; HEK293 hNpr1 GloSensor cGMP, ANP-stimulated luminescence; actives 1.6% (n = 76,000); AID 1347048; P16066; Potency, µM (highest dose often 46.3 µM), inactives show at the highest dose activity change, negative = inhibition, hits mostly inhibitors; calls by dose curve; further: on the % scale 0 is the no-effect control and ±100 the full control effect; nearly all actives have a fitted effect of over 60% in size
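Compound pre-incubated 30 min at room temperature on GloSensor-loaded HEK293 cells stably carrying hNpr1 and the pGS-40F cGMP biosensor. Stimulation uses hNppA at 0.1 nM final; luminescence is taken at baseline and 20 min post-agonist.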
FLuc SDR -ATP: stabilizes firefly luciferase without ATP; shares compounds with FLuc inh-1; AID 1963318; Potency, µM (highest dose often 32.7 µM), without a hit: at the top dose activation (signal gain), hits mostly activators; actives 7.8% (n = 1,300); Purified FLuc-C-HiBiT, Nano-Glo HiBiT luminescence, no ATP; further: nearly all actives have a fitted effect of over 55% in size
FLuc SDR ATP: firefly luciferase binding stabilization, ATP added; Potency, µM (top dose mostly 32.7 µM), without a hit: at the top dose activation (gain of signal), hits mostly activators; shares compounds with FLuc inh-1; purified FLuc-C-HiBiT + ATP, HiBiT complementation luminescence; actives 8.7% (n = 1,300);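 further: signal reports ligand binding via conformational change of the enzyme rather than luciferase catalysis; % of control where 0% means no effect; nearly all actives have a fitted effect of over 55% in size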
FLuc inh-2: blocks firefly luciferase enzymatic activity | shares compounds with FLuc inh-1 | purified FLuc-C-HiBiT enzyme, luciferin luminescence | Potency, µM (doses to about 32.7 µM), for inactives: at the top dose activity change, negative = inhibition, hits mostly inhibitors | actives 42% (n = 1,300); further: on the % scale 0 is the no-effect control and ±100 the full control effect; nearly all actives have a fitted effect of over 70% in size
An asterisk follows results filed as active; i = inactive; ? = inconclusive; nt = no result given; [ ] = another dose, or the depositor's remark. The list is not random: actives were taken first. Their share in the collection is about 11%. Unless noted, the call rests on the fitted dose curve; in most records, active means well fitted curve in the direction sought with a large enough effect; inconclusive means small, poorly fitted or top-dose-only effect, or another doubt; inactive means no such curve, though single readings can be large; an effect the other way counts as inactive or inconclusive. Potency means the concentration at half of the fitted maximal effect.

SMILES	NIH3T3 tox	HEK293 tox	FLuc inh-1	NPR1 antag	FLuc SDR -ATP	FLuc SDR ATP	FLuc inh-2
CC(=O)N(C1CCOCC1)C1CCN(C(=O)NCc2ccc(OC(F)(F)F)cc2)CC1	-12.0%	-26.6%	i	1.3%	nt	nt	nt
Cc1nc(CN2CCOc3c(O)cc(-c4nc5ccccc5s4)cc3C2)no1	-23.3%	?	i	-0.9%	13.5%	7.5%	-10.6%
COc1cccc(-c2nc3cc(NC(=O)c4ccc(F)c(C#N)c4)ccc3s2)c1	nt	nt	nt	nt	14.6%	11.6%	-6.9%
c1ccc(CCCNc2nccc(-c3ccccn3)n2)nc1	-30.2%	?	10µM*	1.5%	14.4%	15.3%	1.2%
Cc1ccc(-c2nc(C)c(CCNC(=O)c3cccs3)s2)cc1	nt	nt	nt	nt	12.1%	9.4%	?
Cc1ccc(-c2cc3c(=O)n(CCNC(=O)Cc4ccsc4)ccn3n2)c(C)c1	?	?	8.91µM*	0.0%	?	?	6.24µM*
CCOc1ccccc1CNC(=O)C1CCN(C(=O)c2ncn3c2COC(c2ccccc2)C3)CC1 (centres undefined)	-21.1%	-5.3%	3.98µM*	-11.8%	11.7%	2.21µM*	3.13µM*
COC(C(=O)N1CC(=O)N(Cc2cccnc2)CC(OCc2ccccc2)C1)c1ccccc1 (centres undefined)	i	-4.1%	i	-9.4%	nt	nt	nt
CC(=O)N1CCN(Cc2ccccc2-c2cccnc2)CC1	-13.2%[138 µM]	-0.6%[172 µM]	nt	nt	nt	nt	nt
COc1ccc(Nc2cc(C(=O)NC3CCC(C)CC3)c3ccccc3n2)cc1OC (centres undefined)	nt	nt	nt	nt	20.7%	12.7%	-3.7%
Cc1cnc(NC(=O)c2ccc3c(c2)OCC(=O)N(C)C3)s1	nt	nt	nt	nt	?	?	14.3µM*
O=C(Nc1cc(-c2nc3ccccc3s2)ccc1Cl)c1cc2ccccc2o1	nt	nt	nt	nt	15.2%	11.0%	-1.2%
Cc1ccc(OCC(=O)Nc2cccc(-c3nc4ccccc4s3)c2)cc1	nt	nt	nt	nt	13.6%	13.0%	9.89µM*
Cc1c(C(=O)Nc2cccc(-c3nc4ccccc4s3)c2)oc2ccccc12	nt	nt	nt	nt	9.5%	10.0%	-25.7%
Cc1nc(C2CC(O)C2)cc(N(C)Cc2cnc3ccccc3c2)n1 (centres undefined)	?	-27.3%	i	-1.6%	nt	nt	nt
O=C1COCC2(CN(c3ccc(C(F)(F)F)cn3)C2)CN1c1ccccc1F	-27.2%[138 µM]	?	i	-2.6%[70.6 µM]	nt	nt	nt
Cc1noc(-c2ccc(OC(F)(F)F)cc2)c1C(=O)NCCc1ccc(F)cc1	-25.9%	?	i	-2.9%	nt	nt	nt
CC1CCCN(c2ncnc3c2cnn3-c2ccc(Cl)cc2)C1 (centres undefined)	nt	nt	nt	nt	2.79µM*	0.248µM*	0.124µM*
CCNC(=O)N[C@@H]1C=C[C@@H](c2c(C)nn(-c3ccc(C(C)C)cc3)c2C)C1	28.2µM*	20µM*	0.501µM*	7.08µM*	?	?	2.86µM*
COc1ccc(-c2nc(C)c(CCNC(=O)c3cccs3)s2)cc1	nt	nt	nt	nt	24.3%	17.0%	?
O=C(Nc1ccccc1Cl)c1nc2cccnc2n(Cc2ccccc2)c1=O	-7.9%	i	nt	nt	nt	nt	nt
C[S+](=O)([O-])CCn1ncc2cc(OCc3cccc(-c4cccnc4)c3)ccc21	?	79.4µM*	5.01µM*	28.2µM*	22.9%[49.3 µM]	?	16.1µM*
COC(=O)c1ccccc1NC(=O)N1CCC[C@@H](O)[C@H](NC(=O)c2ccc(OCc3ccccc3)cc2)C1	?	?	i	-13.5%	nt	nt	nt
COCC(=O)Nc1nc2c(s1)C[C@]1(C)CC[C@@H]3[C@H](OC(=O)[C@H]3C)[C@H]1[C@@H]2C	-20.8%[138 µM]	?	0.631µM*	5.62µM*	6.4µM*	4.53µM*	1.61µM*
O=C1CC2(CCN([S+](=O)([O-])c3cccc(C(F)(F)F)c3)CC2)Oc2ccccc2N1	?	?	i	-8.1%	nt	nt	nt
SMILES	NIH3T3 tox	HEK293 tox	FLuc inh-1	NPR1 antag	FLuc SDR -ATP	FLuc SDR ATP	FLuc inh-2
O=C(NCC1CNCCOC1)c1ccc2nc(-c3ccc(F)cc3)cn2c1 (centres undefined)	?	?	?	-5.8%	nt	nt	nt
O=C(CSc1nnc2ccccn12)Nc1cccc(-c2nc3ccccc3s2)c1	nt	nt	nt	nt	12.5%	9.2%	-6.8%
CCOCC1(C)COc2ccc(C(=O)Nc3ccc(Cl)cc3)cc2N1 (centres undefined)	44.7µM*	39.8µM*	11.2µM*	31.6µM*	16.7%[49.3 µM]	11.4%[49.3 µM]	?
COc1ccccc1CNC(=O)C1CCN(C(=O)c2ncn3c2COC(c2ccc(C)cc2)C3)CC1 (centres undefined)	-1.0%	-3.1%	?	-0.7%	nt	nt	nt
CCOc1ccc(C(=O)Nc2ccc(-c3nc4ccccc4s3)c(C)c2)cc1OCC	nt	nt	nt	nt	18.4%	10.7%	-10.3%
O=C(NCC(F)(F)F)C1CCCN1c1nc2ncccc2o1 (centres undefined)	i	i	i	-0.8%[70.6 µM]	11.2%[49.3 µM]	7.1%[49.3 µM]	5.9%[49.3 µM]
Cc1ccc(NC(=O)N2CCC(CCNC(=O)C3CC3)CC2)cc1F	-16.9%	-11.7%	11.2µM*	-13.9%	?	?	?
CCOC(=O)c1ccc(NC2SC(=O)N(Cc3cccc(C(=O)O)c3)C2=O)cc1 (centres undefined)	nt	nt	nt	nt	14.3%	?	?
COc1ccc(-c2nc3ccccc3s2)cc1NC(=O)c1ccc(F)cc1	nt	nt	nt	nt	14.4%	8.8%	-5.3%
Cn1cc(CN2Cc3ccc(C(=O)Nc4ccc(F)cc4)cc3OCC2=O)cn1	-25.1%[138 µM]	?	i	-5.4%[70.6 µM]	nt	nt	nt
COCC(=O)N[C@@H]1CN(Cc2ccc(Cl)cc2F)C[C@H]1CO	-9.4%	-6.2%	i	5.6%	nt	nt	nt
Cc1c(CN2CCOc3c(O)cc(-c4nc5ccccc5s4)cc3C2)cnn1C	nt	nt	nt	nt	13.0%	9.0%	-4.7%
O=C(Cc1c[nH]c2ncc(-c3cn[nH]c3)cc12)NCc1cccnc1	?	-13.5%[172 µM]	i	-4.0%[70.6 µM]	nt	nt	nt
O=C(C1CCC1)N1c2ccccc2CC1c1noc(C2CCOCC2)n1 (centres undefined)	-15.2%	?	1.78µM*	?	21.1%	18.5%	?
Cc1cccc(OCCn2nnc3sc4c(c3c2=O)CCCC4)c1	nt	nt	nt	nt	7.5%	5.2%	?
CCc1nc2c(NC(=O)NCCc3ccccc3)cccn2n1	-19.8%	?	i	1.1%	nt	nt	nt
Cc1cccc(OCC(=O)Nc2cccc(-c3nc4ccccc4s3)c2)c1	nt	nt	nt	nt	13.7%	9.7%	?
CN(Cc1cnn(-c2ccccc2)c1)Cc1cc2ccccc2[nH]c1=O	i	-1.4%	i	5.3%	nt	nt	nt
F[C@@H]1CN(Cc2ccc(C(F)(F)F)cc2)C[C@@H]1OCc1nc2ccncc2[nH]1	?	?	i	?	nt	nt	nt
COc1cccc(C(=O)Nc2ccccc2-c2nc3ccccc3s2)c1	nt	nt	nt	nt	8.4%	8.0%	0.6%

Screens: PubChem, National Center for Advancing Translational Sciences (NCATS)
